According to PMC7862700, “An all-to-all approach to the identification of sequence-specific readers for epigenetic DNA modifications on cytosine”:

Tests used:
Experiment in all cases: DAPPL (digital affinity profiling via proximity ligation, sequencing); 10 mM Tris-HCl pH 7.5, 50 mM NaCl, 1 mM DTT, 4% glycerol, room temperature, 30 min; GST-TFs on glutathione beads, 16-mer random dsDNA library, 0.1% formaldehyde crosslink after washing; high values mean tight binding
[1] = target: T1, FLI1 (Homo sapiens, UniProt Q01543 1-452); conditions: protein: recombinant; tags: N-terminal GST; dsDNA, one strand shown
T1 sequence: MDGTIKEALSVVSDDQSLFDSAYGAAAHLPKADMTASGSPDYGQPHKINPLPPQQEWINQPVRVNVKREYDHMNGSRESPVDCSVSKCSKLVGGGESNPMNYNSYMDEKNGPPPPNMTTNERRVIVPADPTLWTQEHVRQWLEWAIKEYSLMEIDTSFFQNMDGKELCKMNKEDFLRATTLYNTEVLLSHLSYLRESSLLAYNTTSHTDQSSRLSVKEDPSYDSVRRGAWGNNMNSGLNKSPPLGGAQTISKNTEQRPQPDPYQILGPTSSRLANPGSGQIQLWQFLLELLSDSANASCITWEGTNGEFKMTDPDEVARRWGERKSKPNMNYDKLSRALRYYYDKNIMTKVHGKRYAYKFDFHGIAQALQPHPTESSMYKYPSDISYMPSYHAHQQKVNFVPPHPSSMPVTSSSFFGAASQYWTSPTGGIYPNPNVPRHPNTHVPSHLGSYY
In short: (§1)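 Human transcription factors carrying a GST fusion were produced in yeast, bound to glutathione beads, tagged with DNA barcodes and pooled together with a tag-only sample. Each pool was held with 200 nmole of a random double-stranded 16-mer DNA library in Tris/NaCl/DTT/glycerol buffer for 30 min at room temperature, then washed, crosslinked in 0.1% formaldehyde, proximity-ligated with BsaI/T4 ligase (1 h, 37 °C), PCR-amplified and sequenced on an Illumina NextSeq500. Binding signal is the read frequency of each hexamer for a given factor divided by its frequency in the tag-only sample.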

[2] = target: T2, ELK1 (Homo sapiens, UniProt P19419 1-428); conditions: protein: recombinant; tags: N-terminal GST; dsDNA, one strand shown
T2 sequence: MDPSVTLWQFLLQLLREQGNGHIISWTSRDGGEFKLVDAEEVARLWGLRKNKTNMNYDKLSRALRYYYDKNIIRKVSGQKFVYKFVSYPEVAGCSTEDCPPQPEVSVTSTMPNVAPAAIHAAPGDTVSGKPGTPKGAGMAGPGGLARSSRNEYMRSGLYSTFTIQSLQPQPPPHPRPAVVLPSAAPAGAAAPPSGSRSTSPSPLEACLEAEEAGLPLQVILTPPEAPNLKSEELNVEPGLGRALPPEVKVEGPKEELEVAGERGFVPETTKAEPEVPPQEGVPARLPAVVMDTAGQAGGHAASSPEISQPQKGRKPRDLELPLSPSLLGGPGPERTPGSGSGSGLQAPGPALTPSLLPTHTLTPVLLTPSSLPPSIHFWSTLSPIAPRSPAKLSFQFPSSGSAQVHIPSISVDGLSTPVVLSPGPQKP
In short: as §1

[3] = target: T3, GABPA (Homo sapiens, UniProt Q06546 1-454); conditions: protein: recombinant; tags: N-terminal GST; dsDNA, one strand shown
T3 sequence: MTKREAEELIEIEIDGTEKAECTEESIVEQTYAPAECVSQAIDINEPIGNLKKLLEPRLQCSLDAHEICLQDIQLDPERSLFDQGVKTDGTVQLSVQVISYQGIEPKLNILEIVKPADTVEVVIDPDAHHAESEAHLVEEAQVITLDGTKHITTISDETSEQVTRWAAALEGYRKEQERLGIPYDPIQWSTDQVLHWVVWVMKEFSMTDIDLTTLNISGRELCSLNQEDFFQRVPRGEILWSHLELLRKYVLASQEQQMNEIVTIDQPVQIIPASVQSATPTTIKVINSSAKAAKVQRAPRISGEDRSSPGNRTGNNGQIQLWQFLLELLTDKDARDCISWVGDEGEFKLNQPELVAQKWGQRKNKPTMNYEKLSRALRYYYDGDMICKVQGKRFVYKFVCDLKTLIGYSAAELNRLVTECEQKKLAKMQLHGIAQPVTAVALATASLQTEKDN
In short: as §1

[4] = target: T4, ERG (Homo sapiens, UniProt P11308 1-479); conditions: protein: recombinant; tags: N-terminal GST; dsDNA, one strand shown
T4 sequence: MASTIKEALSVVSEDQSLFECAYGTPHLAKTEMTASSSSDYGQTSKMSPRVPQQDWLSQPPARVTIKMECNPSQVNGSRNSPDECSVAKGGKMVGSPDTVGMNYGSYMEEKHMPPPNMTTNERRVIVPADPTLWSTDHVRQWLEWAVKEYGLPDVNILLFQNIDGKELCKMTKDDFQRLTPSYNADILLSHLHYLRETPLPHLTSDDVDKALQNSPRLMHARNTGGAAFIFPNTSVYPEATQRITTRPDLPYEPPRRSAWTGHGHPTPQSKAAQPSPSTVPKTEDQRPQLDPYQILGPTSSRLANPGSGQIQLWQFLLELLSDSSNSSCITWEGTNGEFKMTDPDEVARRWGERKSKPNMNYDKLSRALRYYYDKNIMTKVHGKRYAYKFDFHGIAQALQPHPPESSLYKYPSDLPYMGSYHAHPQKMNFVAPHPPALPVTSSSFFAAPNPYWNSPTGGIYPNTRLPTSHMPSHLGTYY
In short: as §1

[5] = target: ELF1 (Homo sapiens, UniProt P32519 1-619); conditions: protein: recombinant; tags: N-terminal GST; dsDNA, one strand shown
Sequence of ELF1 (P32519 whole entry): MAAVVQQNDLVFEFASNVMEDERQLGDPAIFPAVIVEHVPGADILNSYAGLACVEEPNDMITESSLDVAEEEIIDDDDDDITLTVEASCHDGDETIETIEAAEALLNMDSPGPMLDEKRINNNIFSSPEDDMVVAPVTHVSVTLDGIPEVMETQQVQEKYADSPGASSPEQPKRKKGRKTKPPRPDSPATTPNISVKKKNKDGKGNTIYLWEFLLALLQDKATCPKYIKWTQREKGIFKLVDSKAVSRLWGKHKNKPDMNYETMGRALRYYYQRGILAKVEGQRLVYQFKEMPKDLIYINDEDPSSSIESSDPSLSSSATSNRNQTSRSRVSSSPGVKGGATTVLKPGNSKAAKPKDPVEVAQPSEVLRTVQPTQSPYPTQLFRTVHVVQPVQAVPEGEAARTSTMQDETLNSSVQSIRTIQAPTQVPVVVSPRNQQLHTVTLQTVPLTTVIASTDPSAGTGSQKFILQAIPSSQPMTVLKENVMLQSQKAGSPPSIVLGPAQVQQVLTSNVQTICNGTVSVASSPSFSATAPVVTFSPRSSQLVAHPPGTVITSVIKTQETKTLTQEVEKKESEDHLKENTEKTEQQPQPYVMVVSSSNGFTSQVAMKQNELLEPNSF
In short: as §1

[6] = target: T5, EHF (Homo sapiens, UniProt Q9NZC4 1-300); conditions: protein: recombinant; tags: N-terminal GST; dsDNA, one strand shown
T5 sequence: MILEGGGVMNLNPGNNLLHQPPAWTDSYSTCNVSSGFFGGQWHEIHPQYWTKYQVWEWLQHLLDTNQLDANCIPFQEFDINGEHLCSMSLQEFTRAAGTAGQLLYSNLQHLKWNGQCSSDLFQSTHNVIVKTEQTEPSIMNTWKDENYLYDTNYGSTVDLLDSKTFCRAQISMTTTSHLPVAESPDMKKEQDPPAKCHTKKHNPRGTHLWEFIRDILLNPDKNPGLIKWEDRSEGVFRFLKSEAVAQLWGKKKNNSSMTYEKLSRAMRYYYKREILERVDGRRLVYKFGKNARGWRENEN
In short: as §1

[7] = target: SPI1 (Homo sapiens, UniProt P17947 1-270); conditions: protein: recombinant; tags: N-terminal GST; dsDNA, one strand shown
In short: as §1

[8] = target: SPIB (Homo sapiens, UniProt Q01892 1-262); conditions: protein: recombinant; tags: N-terminal GST; dsDNA, one strand shown
Sequence of SPIB (Q01892 whole entry): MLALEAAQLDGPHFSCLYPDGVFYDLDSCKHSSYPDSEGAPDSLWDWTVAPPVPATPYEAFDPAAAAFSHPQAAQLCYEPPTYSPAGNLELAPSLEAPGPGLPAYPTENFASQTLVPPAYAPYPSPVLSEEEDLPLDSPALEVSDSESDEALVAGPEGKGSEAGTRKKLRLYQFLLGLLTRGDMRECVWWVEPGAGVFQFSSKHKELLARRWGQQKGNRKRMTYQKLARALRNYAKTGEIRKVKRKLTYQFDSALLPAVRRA
In short: as §1

[9] = target: T6, ELK3 (Homo sapiens, UniProt P41970 1-407); conditions: protein: recombinant; tags: N-terminal GST; dsDNA, one strand shown
T6 sequence: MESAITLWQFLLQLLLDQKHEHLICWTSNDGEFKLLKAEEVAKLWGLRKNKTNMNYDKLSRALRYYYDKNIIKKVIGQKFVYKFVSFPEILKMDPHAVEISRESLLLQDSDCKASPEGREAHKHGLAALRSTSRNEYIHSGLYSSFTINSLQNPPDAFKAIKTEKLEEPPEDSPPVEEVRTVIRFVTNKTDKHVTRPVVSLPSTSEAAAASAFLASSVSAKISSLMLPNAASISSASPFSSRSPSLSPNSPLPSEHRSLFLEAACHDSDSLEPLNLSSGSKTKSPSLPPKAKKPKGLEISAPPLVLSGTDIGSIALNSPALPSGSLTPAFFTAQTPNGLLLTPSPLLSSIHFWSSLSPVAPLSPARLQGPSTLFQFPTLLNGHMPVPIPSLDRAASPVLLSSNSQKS
In short: as §1

[10] = target: T7, FEV (Homo sapiens, UniProt Q99581 1-238); conditions: protein: recombinant; tags: N-terminal GST; dsDNA, one strand shown
T7 sequence: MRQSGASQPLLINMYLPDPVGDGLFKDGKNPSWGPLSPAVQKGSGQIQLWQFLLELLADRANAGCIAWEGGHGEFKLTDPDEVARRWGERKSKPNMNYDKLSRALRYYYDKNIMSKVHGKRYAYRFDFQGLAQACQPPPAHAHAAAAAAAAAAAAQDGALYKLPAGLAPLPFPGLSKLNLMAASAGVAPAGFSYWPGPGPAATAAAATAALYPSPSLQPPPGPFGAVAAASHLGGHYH
In short: as §1

[11] = target: ETV5 (Homo sapiens, UniProt P41161 1-510); conditions: protein: recombinant; tags: N-terminal GST; dsDNA, one strand shown
Sequence of ETV5 (P41161 whole entry): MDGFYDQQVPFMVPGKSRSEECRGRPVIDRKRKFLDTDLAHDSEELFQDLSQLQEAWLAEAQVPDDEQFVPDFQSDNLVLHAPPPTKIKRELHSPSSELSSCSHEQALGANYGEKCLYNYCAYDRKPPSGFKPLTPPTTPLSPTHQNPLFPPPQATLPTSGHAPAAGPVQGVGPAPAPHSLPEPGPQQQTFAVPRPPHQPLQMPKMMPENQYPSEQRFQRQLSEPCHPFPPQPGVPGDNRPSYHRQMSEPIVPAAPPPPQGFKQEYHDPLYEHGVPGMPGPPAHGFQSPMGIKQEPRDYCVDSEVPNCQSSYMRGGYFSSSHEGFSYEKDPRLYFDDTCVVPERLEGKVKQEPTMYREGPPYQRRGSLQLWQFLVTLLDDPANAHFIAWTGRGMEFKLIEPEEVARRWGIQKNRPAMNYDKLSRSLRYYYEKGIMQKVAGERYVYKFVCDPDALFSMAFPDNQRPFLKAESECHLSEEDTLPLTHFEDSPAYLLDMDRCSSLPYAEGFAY
In short: as §1

[12] = target: HSF1 (Homo sapiens, UniProt Q00613 1-529); conditions: protein: recombinant; tags: N-terminal GST; chain copies: 3; dsDNA, one strand shown
Sequence of HSF1 (Q00613 whole entry): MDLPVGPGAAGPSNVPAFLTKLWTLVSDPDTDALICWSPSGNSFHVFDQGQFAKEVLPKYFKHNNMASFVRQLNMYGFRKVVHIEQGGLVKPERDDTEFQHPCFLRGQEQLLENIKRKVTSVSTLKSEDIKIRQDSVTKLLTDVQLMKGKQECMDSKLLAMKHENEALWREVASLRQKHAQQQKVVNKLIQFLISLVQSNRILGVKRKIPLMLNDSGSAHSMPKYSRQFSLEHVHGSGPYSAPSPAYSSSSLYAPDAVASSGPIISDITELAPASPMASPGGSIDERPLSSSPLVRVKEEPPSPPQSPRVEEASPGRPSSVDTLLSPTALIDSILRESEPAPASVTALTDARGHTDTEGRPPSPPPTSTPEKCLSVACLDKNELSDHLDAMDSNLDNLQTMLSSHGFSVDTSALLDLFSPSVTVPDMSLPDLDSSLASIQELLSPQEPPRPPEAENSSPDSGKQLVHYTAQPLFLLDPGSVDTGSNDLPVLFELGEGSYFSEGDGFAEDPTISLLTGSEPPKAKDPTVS
In short: as §1

[13] = target: T8, SPIC (Homo sapiens, UniProt Q8N5J4 1-248); conditions: protein: recombinant; tags: N-terminal GST; dsDNA, one strand shown
T8 sequence: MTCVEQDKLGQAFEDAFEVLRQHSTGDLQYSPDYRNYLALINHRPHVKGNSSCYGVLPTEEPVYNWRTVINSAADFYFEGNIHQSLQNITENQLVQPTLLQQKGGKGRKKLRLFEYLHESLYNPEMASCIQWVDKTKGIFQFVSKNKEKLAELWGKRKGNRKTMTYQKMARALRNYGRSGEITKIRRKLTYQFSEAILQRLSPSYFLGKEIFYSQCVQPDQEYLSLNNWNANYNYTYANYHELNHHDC
In short: as §1

[14] = target: ELF4 (Homo sapiens, UniProt Q99607 1-663); conditions: protein: recombinant; tags: N-terminal GST; dsDNA, one strand shown
Sequence of ELF4 (Q99607 whole entry): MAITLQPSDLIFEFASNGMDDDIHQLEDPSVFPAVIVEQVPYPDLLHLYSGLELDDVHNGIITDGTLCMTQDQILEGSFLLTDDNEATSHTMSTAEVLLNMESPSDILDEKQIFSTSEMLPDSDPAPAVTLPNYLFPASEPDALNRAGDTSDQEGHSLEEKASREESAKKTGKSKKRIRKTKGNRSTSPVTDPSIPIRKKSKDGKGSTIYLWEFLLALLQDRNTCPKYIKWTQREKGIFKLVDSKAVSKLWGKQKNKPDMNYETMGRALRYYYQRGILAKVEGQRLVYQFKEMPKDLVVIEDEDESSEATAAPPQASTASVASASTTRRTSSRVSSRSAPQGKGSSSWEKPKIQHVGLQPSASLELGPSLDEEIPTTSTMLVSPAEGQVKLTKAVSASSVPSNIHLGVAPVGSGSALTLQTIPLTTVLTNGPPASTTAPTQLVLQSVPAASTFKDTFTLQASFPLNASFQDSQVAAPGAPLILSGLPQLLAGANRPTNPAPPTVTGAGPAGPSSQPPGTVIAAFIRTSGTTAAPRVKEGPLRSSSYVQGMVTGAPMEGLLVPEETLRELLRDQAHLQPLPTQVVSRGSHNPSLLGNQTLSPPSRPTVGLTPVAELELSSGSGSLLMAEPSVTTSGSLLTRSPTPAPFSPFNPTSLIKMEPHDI
In short: as §1

[15] = target: T9, ELK4 (Homo sapiens, UniProt P28324-2 1-405); conditions: protein: recombinant; tags: N-terminal GST; dsDNA, one strand shown
T9 sequence: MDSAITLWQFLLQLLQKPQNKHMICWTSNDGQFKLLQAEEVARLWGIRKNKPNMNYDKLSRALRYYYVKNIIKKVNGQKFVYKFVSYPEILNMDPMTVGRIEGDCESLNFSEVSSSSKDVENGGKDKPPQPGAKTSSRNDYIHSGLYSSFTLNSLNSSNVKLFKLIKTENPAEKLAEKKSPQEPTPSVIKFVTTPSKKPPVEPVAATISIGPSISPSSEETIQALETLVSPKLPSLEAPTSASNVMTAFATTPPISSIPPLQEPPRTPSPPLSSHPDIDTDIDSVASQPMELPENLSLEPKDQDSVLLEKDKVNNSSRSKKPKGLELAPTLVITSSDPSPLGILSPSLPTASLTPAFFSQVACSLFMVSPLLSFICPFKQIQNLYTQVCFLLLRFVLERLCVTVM
In short: as §1

[16] = target: T10, ETV2 (Homo sapiens, UniProt O00321 1-342); conditions: protein: recombinant; tags: N-terminal GST; dsDNA, one strand shown
T10 sequence: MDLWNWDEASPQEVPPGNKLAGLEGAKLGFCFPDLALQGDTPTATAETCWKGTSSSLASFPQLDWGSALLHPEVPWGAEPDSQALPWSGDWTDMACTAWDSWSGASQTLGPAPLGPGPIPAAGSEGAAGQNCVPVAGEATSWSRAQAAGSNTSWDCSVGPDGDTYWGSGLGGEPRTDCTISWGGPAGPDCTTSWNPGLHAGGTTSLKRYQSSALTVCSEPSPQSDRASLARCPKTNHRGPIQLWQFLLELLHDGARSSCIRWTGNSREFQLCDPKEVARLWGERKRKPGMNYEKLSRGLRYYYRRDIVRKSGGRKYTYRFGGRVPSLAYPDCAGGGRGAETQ
In short: as §1

[17] = target: T11, ELF3 (Homo sapiens, UniProt P78545 1-371); conditions: protein: recombinant; tags: N-terminal GST; dsDNA, one strand shown
T11 sequence: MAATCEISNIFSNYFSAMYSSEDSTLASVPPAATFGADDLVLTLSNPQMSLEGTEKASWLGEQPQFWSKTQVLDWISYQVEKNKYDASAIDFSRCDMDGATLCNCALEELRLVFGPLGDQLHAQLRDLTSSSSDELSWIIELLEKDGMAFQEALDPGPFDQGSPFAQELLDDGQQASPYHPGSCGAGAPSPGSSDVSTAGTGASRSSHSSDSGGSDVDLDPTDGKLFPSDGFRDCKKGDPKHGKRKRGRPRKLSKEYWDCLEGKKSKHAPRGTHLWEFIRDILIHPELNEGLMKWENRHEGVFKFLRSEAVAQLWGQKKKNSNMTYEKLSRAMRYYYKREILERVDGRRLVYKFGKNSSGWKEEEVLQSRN
In short: as §1

[18] = target: CRX (Homo sapiens, UniProt O43186 1-299); conditions: protein: recombinant; tags: N-terminal GST; dsDNA, one strand shown
Sequence of CRX (O43186 whole entry): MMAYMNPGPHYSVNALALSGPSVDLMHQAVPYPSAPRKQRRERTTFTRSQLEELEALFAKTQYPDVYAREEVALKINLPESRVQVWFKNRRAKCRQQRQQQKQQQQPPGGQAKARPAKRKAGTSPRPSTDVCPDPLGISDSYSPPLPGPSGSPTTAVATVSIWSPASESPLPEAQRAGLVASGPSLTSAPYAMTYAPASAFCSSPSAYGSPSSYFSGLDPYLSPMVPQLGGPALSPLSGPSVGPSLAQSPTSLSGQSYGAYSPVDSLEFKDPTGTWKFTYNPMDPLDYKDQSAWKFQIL
In short: as §1

[19] = target: ETV1 (Homo sapiens, UniProt P50549 1-477); conditions: protein: recombinant; tags: N-terminal GST; dsDNA, one strand shown
Sequence of ETV1 (P50549 whole entry): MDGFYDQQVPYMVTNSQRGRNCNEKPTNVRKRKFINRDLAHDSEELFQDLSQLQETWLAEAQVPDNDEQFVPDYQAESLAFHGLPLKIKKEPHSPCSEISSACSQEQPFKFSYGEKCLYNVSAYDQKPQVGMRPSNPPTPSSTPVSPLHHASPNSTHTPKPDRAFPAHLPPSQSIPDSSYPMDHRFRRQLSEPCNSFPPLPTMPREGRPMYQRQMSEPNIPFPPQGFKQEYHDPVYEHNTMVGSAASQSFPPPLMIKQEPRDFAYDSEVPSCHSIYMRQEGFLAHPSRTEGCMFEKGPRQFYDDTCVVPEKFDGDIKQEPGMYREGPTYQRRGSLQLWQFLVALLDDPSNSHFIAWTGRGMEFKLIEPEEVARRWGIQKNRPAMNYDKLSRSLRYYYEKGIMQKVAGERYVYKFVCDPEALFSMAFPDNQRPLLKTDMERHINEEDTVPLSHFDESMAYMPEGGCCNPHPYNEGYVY
In short: as §1

## GCCTAA
[1]
  binding signal: 1.22 fold enrichment (6-mer frequency, TF over GST control)
[2]
  binding signal: 1.17 fold enrichment (6-mer frequency, TF over GST control)
[3]
  binding signal: 1.14 fold enrichment (6-mer frequency, TF over GST control)
[4]
  binding signal: 1.24 fold enrichment (6-mer frequency, TF over GST control)
[5]
  binding signal: 1.22 fold enrichment (6-mer frequency, TF over GST control)
[6]
  binding signal: 1.28 fold enrichment (6-mer frequency, TF over GST control)
[7]
  binding signal: 1.11 fold enrichment (6-mer frequency, TF over GST control)
[8]
  binding signal: 1.23 fold enrichment (6-mer frequency, TF over GST control)
[9]
  binding signal: 1.19 fold enrichment (6-mer frequency, TF over GST control)
[10]
  binding signal: 1.21 fold enrichment (6-mer frequency, TF over GST control)
[11]
  binding signal: 1.19 fold enrichment (6-mer frequency, TF over GST control)
[12]
  binding signal: 1.38 fold enrichment (6-mer frequency, TF over GST control)
[13]
  binding signal: 1.35 fold enrichment (6-mer frequency, TF over GST control)
[14]
  binding signal: 1.25 fold enrichment (6-mer frequency, TF over GST control)
[15]
  binding signal: 1.25 fold enrichment (6-mer frequency, TF over GST control)
[16]
  binding signal: 1.19 fold enrichment (6-mer frequency, TF over GST control)
[17]
  binding signal: 1.35 fold enrichment (6-mer frequency, TF over GST control)
[18]
  binding signal: 1.84 fold enrichment (6-mer frequency, TF over GST control)
[19]
  binding signal: 1.22 fold enrichment (6-mer frequency, TF over GST control)
